Compound activity (PubChem BioAssay)
Most compounds without a hit are left out; they make up all but 4.8% or so of the library.
hgDAF12 agonist = agonists of H. glycines DAF-12 nuclear receptor. HEK293 GAL4-hgDAF12 UAS-luciferase reporter, agonist luminescence; normalized to butyrate control. activation, % at 6.8 µM. hit rate 1.8% among 370,000. AID 687014;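 active = activation above a cutoff set at the mean of all screened compounds plus 3 SD, cut at about 10% in these data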;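 also: 0% = DMSO wells and 100% = sodium butyrate wells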
ssDAF-12 act = S. stercoralis DAF-12 activation, primary screen; activation, % at 6.8 µM; AID 652126; HEK293 ssDAF-12/GRIP1 lit1-tk-luc reporter, luminescence; % of 3 µM dafachronic acid response; hit rate 1% among 370,000;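 active = activation above the mean over all tested compounds plus 3 SD, cut at about 0.9% in these data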;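 also: 0% = DMSO-only wells and 100% = 3 µM delta7-dafachronic acid wells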
SMARCA2 activ = increases SMARCA2 function in MMTV reporter cells | MG213 cells, MMTV-luciferase reporter, dexamethasone, overnight | activation, % at 9.1 µM | hit rate 1% among 370,000 | AID 652017; in the data active = activation above about 7.8%;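 also: 0% = vehicle wells and 100% = reference activator wells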
DAX1 inh-1 = DAX1 (NR0B1) inhibition, primary screen; HEK293T StAR-luciferase reporter, SF-1/DAX-1 repression relief; inhibition, % at 6.8 µM; hit rate 1.1% among 370,000; AID 652010;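 active = inhibition above the mean over all tested compounds plus 3 SD, cut at about 3.6% in these data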;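 also: 0% = DAX-1 cells with DMSO and 100% = cells lacking DAX-1 with DMSO; higher inhibition means more luminescence from relief of DAX-1 repression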
DAX1 inh-2 = inhibitors of human orphan nuclear receptor DAX1 (NR0B1); inhibition, % at 6.75 µM; AID 504766; hit rate 0.99% among 340,000; HEK293 Gal4-DAX1 luciferase reporter, luminescence;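 active = inhibition above the mean over all tested compounds plus 3 SD, cut at about 4.2% in these data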;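 also: 0% = DAX1-transfected cells with DMSO and 100% = empty-vector control cells with DMSO; inhibition shows as a rise in luminescence from relieved DAX1 repression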
Target sequence (P51843 207-470 limits assumed): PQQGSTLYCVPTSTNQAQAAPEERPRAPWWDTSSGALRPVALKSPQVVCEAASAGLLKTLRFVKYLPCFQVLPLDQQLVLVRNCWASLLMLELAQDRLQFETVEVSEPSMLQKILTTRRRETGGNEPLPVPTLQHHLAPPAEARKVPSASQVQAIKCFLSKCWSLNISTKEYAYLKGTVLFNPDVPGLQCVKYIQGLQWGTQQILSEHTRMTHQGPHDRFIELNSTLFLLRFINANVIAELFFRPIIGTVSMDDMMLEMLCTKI
hcDAF12 agonist = activates DAF-12 receptor from parasite H. contortus; activation, % at 6.8 µM; hit rate 1.4% among 370,000; HEK293 hcDAF-12 lit1-tk-luc reporter, luminescence; 0% DMSO, 100% Δ7-dafachronic acid;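 active = activation above the mean of all tested compounds plus 3 SD, cut at about 5.5% in these data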;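 also: 100% = response to 3 µM Δ7-dafachronic acid high control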
An asterisk follows results filed as active; nt = no result shown.

SMILES | hgDAF12 agonist | ssDAF-12 act | SMARCA2 activ | DAX1 inh-1 | DAX1 inh-2 | hcDAF12 agonist
CCOC(=O)c1ccc(N2N=C(C)/C(=C/C=C/c3ccco3)C2=O)cc1 | 1.1 | -1.5 | 0.7 | -0.4 | 0.3 | 0.8
O=C(Nc1ccc(N2C(=O)[C@@H]3[C@H](C2=O)[C@@H]2C=C[C@H]3C2)c(Cl)c1)c1ccccn1 | 11.7* | -0.4 | nt | nt | nt | 4.2
CCCCn1c(N)c(N(CC)C(=O)C(c2ccccc2)c2ccccc2)c(=O)[nH]c1=O | -3.9 | -1.4 | -3.9 | 0.8 | 4.9* | 0.9
O=C(N/N=C1\CCc2ccccc21)c1ccccc1Cl | 11.9* | -0.3 | 3.0 | 2.5 | 3.3 | 3.0
CC1CN(c2ccnc3cc(Cl)ccc23)CCN1C(=O)c1ccc(Cl)cc1 (stereo unspecified) | -6.1 | -2.3 | nt | nt | nt | -4.9
CCOC(=O)N(Cc1ccccc1)Cc1ccc(C(=O)N[C@@H](Cc2ccccc2)C(=O)O)cc1 | 1.9 | -1.7 | 0.3 | 0.3 | 6.5* | -0.8
O=C(COc1ccccc1Cl)Nc1cc(Cl)ccc1O | 5.6 | 1.6* | 4.6 | 0.6 | 4.9* | 5.7*
Cc1ccc(-n2c(COc3ccccc3)nnc2SCC(=O)Nc2ccccc2-c2ccccc2)cc1 | 3.4 | -1.9 | -5.2 | -2.1 | nt | -2.5
O=C(N[C@@H](Cc1c[nH]c2ccccc12)C(=O)O)c1ccc(Cl)cc1 | 1.9 | -1.2 | -4.8 | 2.0 | 0.1 | 1.2
COc1ccc(/C=N/NC(=O)c2ccccc2OC)cc1COc1ccc(C)cc1 | 1.0 | 0.7 | -1.3 | 0.6 | 1.8 | 5.6*
Clc1nnc(NN=C2CCCC2)c2ccccc12 | 3.6 | 1.3* | -2.6 | 0.1 | 4.0 | 4.0
COC(=O)[C@]12C[C@H](CC(=O)NCCCCc3ccccc3)C(=O)N(CCc3ccc(OC)c(OC)c3)C1=C[C@H](COCc1ccccc1)O[C@@H]2C | -1.8 | -1.7 | -3.9 | -0.5 | nt | -1.0
O=C(/C=C/c1cccc(Br)c1)N1CCN(c2cccc(C(F)(F)F)c2)CC1 | -3.5 | -1.4 | 2.5 | -0.5 | -0.1 | 2.5
COc1ccc(C(CNC(=O)CSc2ccccc2F)N2CCOCC2)cc1 (stereo unspecified) | -0.9 | 1.1* | -1.3 | -0.2 | 0.4 | -0.7
O=[N+]([O-])c1cccc(/C(=N/N=C/c2ccccc2Br)C23CN4CN(CN(C4)C2)C3)c1 | -1.3 | -0.8 | 2.8 | 0.2 | -0.2 | -0.4
CCc1ccc2nc3n[nH]c(N)c3cc2c1 | 11.3* | -0.7 | 3.7 | 2.9 | 1.2 | 3.8
CC(C)C[C@H](NC(C)(C)C(=O)NC1CCCCC1)C(=O)NCC(c1ccccc1)c1ccccc1 | 3.0 | -1.4 | nt | nt | nt | -0.9
Cc1ccc(-c2nnc(N)s2)cc1 | 7.2 | 0.5 | 0.1 | 1.0 | 2.2 | -1.2
O=C(COC(=O)/C=C/c1ccc2ccccc2n1)NNC(=O)c1ccc([N+](=O)[O-])cc1 | 1.5 | 0.1 | 0.5 | 0.6 | 0.9 | -0.6
COc1ccc2nc(Cl)c(/C=N/Nc3ccccn3)cc2c1 | 10.2 | -0.9 | 2.3 | 4.1* | 0.9 | 1.8
O=[N+]([O-])c1ccc(/C=N/NC2=NS(=O)(=O)c3ccccc32)cc1 | -1.6 | -0.9 | -1.3 | 0.7 | -0.4 | 0.8
Cc1ccc2[nH]c3c(c2c1)CC/C(=C/c1ccccc1)C3=O | 2.6 | -0.2 | 3.3 | 1.1 | 1.7 | 3.1
NC(=O)c1c(N)[nH]c(C(=O)c2ccccc2)c1-c1ccc2c(c1)OCO2 | 3.1 | -0.5 | -0.9 | 0.8 | nt | 0.1
O=C(c1ccc(CS(=O)(=O)c2ccccc2)o1)N1CCOCC1 | 3.5 | -0.4 | -1.6 | 0.9 | 5.6* | -0.7
Clc1ccc(-c2nnc3n2N=C(c2ccc(-c4ccccc4)cc2)CS3)c(Cl)c1 | 4.7 | -1.8 | -5.8 | -3.4 | nt | -2.4
CCOC(=O)c1[nH]c2c(c1-c1ccccc1)C(=O)CC(c1ccccc1)C2 (stereo unspecified) | 6.3 | -1.2 | 3.3 | 2.1 | 6.6* | 0.5
COc1ccccc1N1CCN(Cc2ccsc2)CC1 | -0.2 | 1.1* | 0.6 | 0.8 | 0.8 | 0.9
